Test [1] relates to Wnt5a (protein binding on small-molecule microarray). The experiment in a line: Wnt5a binders on small-molecule microarray, primary screen, biophysical, 635/667 nm fluorescence (AID 1142).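 Further: fluorescence read at 667 nm with signal to noise per printed feature.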 The conditions noted are these: 635 nm fluorescence, higher = more signal.
Test [2] can be described thus: cell viability in Huh7 cells, primary screen, cytotoxicity control for HCV replication inhibitor project, CellTiter-Glo luminescence, basal, 48 h (AID 1143).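 Further: Huh7 hepatoma cells carrying a hepatitis C replication reporter with no stimulus; test concentration not given here.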 The conditions noted are these: Huh7 HCV replicon, CellTiter-Glo luminescence, 48 h, higher = more signal, called active from +8 up or from −8 down unless noted.
Test [3] in a line: P. aeruginosa biofilm formation inhibitors, primary screen, PAO1 strain, BacTiter-Glo luminescence, LB-PBS (AID 1144). The note with it: 12 h, higher = more signal.
A short description of test [4]: CREB reporter modulators without forskolin, primary screen, cell-based, PC12, CRE-LacZ reporter, unstimulated (AID 1145). The note with it: no forskolin, luminescence, 4.5 h; higher = more signal, called active from +8 up or from −8 down unless noted.
Test [5] in a line: CREB reporter modulators under forskolin, primary screen, cell-based, PC12, CRE-LacZ reporter, forskolin-stimulated (AID 1146).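 Further: PC12 cells with 6xCRE LacZ reporter stimulated by forskolin 10 µM; beta-galactosidase reporter signal reflecting CREB driven transcription.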 The conditions noted are these: luminescence, 4.5 h; higher = more signal, called active from +8 up or from −8 down unless noted.
Test [6] deals with Streptavidin (Streptomyces avidinii) (UniProt P22629). The experiment in a line: streptavidin binders on small-molecule microarray, primary screen, artefact control for SMM compound annotation, biophysical, 635/667 nm fluorescence (AID 1147).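 Further: signal reflects streptavidin binding to arrayed compounds as a control protein.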 The conditions noted are these: streptavidin binding, higher = more signal.
Test [7] is described as follows: small-molecule binders of probe aInhba, primary screen, biochemical, small-molecule microarray, 635/667 nm fluorescence (AID 1148).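 Further: score merges 667nm spot fluorescence with signal-to-noise for antibody binding to printed compounds.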 The conditions noted are these: higher = more signal; small-molecule microarray, probe aInhba, fluorescence unless noted.
In test [8] the target is Torsin-1A (Homo sapiens) (UniProt O14656). The experiment in a line: torsin A binders from cell lysate, primary screen, small-molecule microarray, wild-type, 635/667 nm (AID 1149). The note with it: COS7 hTOR1A-WT lysate, 635 nm fluorescence, higher = more signal.
Test [9] shares this target. The test can be described thus: small-molecule binders of mutant TOR1A in lysate, primary screen, cell lysate, small-molecule microarray, COS7 lysate, 635/667 nm fluorescence (AID 1150).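 Further: score pools 667 nm emission and signal to noise measuring lysate protein binding.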 The note with it: COS7 hTOR1A mutant lysate, 635 nm fluorescence, higher = more signal.
Test [10] relates to Sonic hedgehog protein (Shh). The test can be described thus: small-molecule binders of Shh protein, primary screen, biochemical, small-molecule microarray, 635/667 nm fluorescence (AID 1151).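 Further: Shh protein binding to compounds spotted on small-molecule microarray slides; score combines spot fluorescence intensity with signal-to-noise across triplicate slides.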 The note with it: small-molecule microarray binding, 635 nm fluorescence; higher = more signal.
The nature of test [11]: E. coli DRC41 culture turbidity changes, primary screen, E. coli filamentation inducer project, strain DRC41, OD650, 48 h (AID 1152).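 Further: E. coli MC1000 strain DRC41 lacking acrAB efflux pump and sulA.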 The note with it: E. coli DRC41 (acrAB sulA); higher = more signal, called active from +8 up or from −8 down unless noted.
Test [12] in a line: small-molecule binders of probe aLefty1, primary screen, biochemical, small-molecule microarray, 635/667 nm fluorescence (AID 1153).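 Further: score merges spot fluorescence with signal-to-noise ratio from the scanned slide images.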 The conditions noted are these: higher = more signal; small-molecule microarray, probe aLefty1, fluorescence unless noted.
Test [13] in a line: PSAC antagonists in infected red cells, primary screen, cell-based, P. falciparum Indochina, OD700, 1 h (AID 1154). The conditions noted are these: P. falciparum Indochina infected RBC osmotic lysis; higher = more signal, called active from +8 up or from −8 down unless noted.
Test [14] in a line: PSAC antagonists in infected red cells, primary screen, cell-based, P. falciparum Indochina, OD700, 2 h (AID 1155).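 Further: lysis reports solute entry through the parasite surface anion channel PSAC; channel blockers reduce lysis of infected cells.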 The conditions noted are these: P. falciparum Indochina infected erythrocytes, osmotic lysis OD700; higher = more signal, called active from +8 up or from −8 down unless noted.
Test [15] in a line: osmotic lysis modulators in infected erythrocytes, primary screen, PSAC antagonist project, cell-based, P. falciparum Indochina, OD700, 3 h (AID 1156). The note with it: higher = more signal, called active from +8 up or from −8 down unless noted.
A short description of test [16]: PSAC antagonists in infected red cells, primary screen, cell-based, P. falciparum Indochina, OD700, 18 h (AID 1157). The conditions noted are these: P. falciparum Indochina infected erythrocytes, osmotic lysis OD700, 18 h; higher = more signal, called active from +8 up or from −8 down unless noted.
Test [17] is described as follows: modulators of S6 phosphorylation in cells, primary screen, cell-based, A549, cytoblot, luminescence, serum-stimulated (AID 1158).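 Further: serum-stimulated A549 lung adenocarcinoma cells; signal is phosphorylated S6 detected by cytoblot immunostaining with HRP secondary.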 The note with it: A549 phospho-S6 cytoblot, 5 h, higher = more signal.
The target in test [18] is NADPH oxidase 2 (Homo sapiens) (UniProt P04839). The experiment in a line: NOX2-dependent H2O2 signal modulators, primary screen, NOX inhibitor project, cell-based, HEK293-NOX2, PMA-stimulated, Amplex Red fluorescence (AID 1159). Further: test concentration not given here. The conditions noted are these: 45 min; higher = more signal, called active from +8 up or from −8 down unless noted.
Test [19] has as its target NADPH oxidase 4 (Homo sapiens) (UniProt Q9NPH5). The experiment in a line: NOX4-dependent H2O2 signal modulators, primary screen, NOX inhibitor project, cell-based, HEK293-NOX4, tetracycline-induced, Amplex Red fluorescence (AID 1160). The note with it: 45 min; higher = more signal, called active from +8 up or from −8 down unless noted.
Test [20] addresses NADPH oxidase 5 (Homo sapiens) (UniProt Q96PH1). The test can be described thus: NOX5-dependent H2O2 signal modulators, primary screen, NOX inhibitor project, cell-based, HEK293-NOX5, Amplex Red fluorescence (AID 1161). The conditions noted are these: HEK293-NOX5, ionomycin, 45 min, higher = more signal.

Calls of active or inactive are those of the source. Unless noted, how the calls were made is not given here.

Chain of NADPH oxidase 2 (Homo sapiens) (P04839 whole entry, looked up): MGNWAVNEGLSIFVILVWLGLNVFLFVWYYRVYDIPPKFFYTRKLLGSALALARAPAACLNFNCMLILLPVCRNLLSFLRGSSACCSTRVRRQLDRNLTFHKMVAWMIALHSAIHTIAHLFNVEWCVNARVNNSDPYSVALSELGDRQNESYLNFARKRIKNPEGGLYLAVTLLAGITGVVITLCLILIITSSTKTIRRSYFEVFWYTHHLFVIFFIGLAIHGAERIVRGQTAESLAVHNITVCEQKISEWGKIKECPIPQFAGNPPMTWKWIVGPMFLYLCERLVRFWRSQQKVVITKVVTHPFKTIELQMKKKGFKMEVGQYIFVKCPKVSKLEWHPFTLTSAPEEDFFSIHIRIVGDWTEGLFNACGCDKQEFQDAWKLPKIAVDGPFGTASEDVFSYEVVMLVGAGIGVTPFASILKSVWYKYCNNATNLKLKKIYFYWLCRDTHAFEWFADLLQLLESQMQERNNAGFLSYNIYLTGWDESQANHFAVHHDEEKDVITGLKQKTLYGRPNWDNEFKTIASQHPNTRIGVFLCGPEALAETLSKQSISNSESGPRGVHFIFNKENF
Chain of NADPH oxidase 5 (Homo sapiens) (Q96PH1 whole entry, looked up): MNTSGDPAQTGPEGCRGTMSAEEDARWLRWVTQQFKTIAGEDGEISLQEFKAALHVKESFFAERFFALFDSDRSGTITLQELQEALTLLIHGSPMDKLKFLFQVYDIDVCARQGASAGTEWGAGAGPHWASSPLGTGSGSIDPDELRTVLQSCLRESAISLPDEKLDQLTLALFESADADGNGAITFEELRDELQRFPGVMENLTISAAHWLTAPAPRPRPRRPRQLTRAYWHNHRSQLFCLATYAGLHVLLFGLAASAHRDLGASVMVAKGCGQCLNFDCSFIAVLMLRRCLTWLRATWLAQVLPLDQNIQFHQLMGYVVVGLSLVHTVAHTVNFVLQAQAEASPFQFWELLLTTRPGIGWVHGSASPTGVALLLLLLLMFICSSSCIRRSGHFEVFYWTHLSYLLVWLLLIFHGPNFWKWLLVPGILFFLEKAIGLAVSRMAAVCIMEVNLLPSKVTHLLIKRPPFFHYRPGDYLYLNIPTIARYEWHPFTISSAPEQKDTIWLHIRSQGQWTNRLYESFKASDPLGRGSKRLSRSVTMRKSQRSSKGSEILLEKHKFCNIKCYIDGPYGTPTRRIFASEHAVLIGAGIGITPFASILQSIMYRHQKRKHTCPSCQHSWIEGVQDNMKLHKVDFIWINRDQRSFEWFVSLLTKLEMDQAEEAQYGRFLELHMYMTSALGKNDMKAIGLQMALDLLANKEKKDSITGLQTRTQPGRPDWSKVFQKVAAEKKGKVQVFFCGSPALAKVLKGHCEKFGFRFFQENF
Chain of NADPH oxidase 4 (Homo sapiens) (Q9NPH5 whole entry, looked up): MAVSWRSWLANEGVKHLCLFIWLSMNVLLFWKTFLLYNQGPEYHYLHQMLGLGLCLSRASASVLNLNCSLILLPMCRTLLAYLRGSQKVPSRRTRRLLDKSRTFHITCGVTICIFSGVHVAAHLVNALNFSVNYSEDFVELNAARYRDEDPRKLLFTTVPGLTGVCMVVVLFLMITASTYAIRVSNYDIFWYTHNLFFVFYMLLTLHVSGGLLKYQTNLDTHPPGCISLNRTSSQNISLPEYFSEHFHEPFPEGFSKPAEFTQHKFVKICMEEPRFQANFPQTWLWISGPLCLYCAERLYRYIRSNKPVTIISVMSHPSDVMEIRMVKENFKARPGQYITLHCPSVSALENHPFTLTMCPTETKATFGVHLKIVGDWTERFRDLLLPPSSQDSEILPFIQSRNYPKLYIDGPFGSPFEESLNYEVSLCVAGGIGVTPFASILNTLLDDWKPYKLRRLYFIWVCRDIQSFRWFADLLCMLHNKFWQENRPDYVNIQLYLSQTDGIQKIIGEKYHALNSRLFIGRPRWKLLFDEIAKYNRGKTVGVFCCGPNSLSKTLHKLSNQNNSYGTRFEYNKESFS
Chain of Torsin-1A (Homo sapiens) (O14656 whole entry, looked up): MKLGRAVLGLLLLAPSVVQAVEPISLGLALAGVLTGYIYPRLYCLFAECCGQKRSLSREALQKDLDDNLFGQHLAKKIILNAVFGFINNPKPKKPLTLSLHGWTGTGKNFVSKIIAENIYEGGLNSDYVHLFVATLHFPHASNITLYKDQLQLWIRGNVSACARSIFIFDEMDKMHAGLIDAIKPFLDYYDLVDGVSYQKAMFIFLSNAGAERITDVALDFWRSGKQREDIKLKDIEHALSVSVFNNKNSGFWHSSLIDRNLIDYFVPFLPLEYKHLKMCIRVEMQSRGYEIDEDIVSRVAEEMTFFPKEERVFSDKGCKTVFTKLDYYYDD
Chain of Streptavidin (Streptomyces avidinii) (P22629 whole entry, looked up): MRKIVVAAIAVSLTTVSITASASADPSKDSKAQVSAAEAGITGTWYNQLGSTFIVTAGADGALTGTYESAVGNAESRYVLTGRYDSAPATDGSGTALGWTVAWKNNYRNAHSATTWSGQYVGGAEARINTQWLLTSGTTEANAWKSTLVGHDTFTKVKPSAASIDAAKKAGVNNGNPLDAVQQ

`COC(=O)[C@@]1(Cc2ccccc2)[C@H]2c3cc(C(=O)N(C)C)[nH]c3C[C@H]2CN1C(=O)c1ccccc1`: the composite z-score in test [1] is 0.155; in [6] it was -0.033; in test [7], -0.147; in the test with Torsin-1A (Homo sapiens) [8], -0.816; with Torsin-1A (Homo sapiens) [9], -0.317; in test [10], -0.836. The molecule also yielded a composite z-score in [12] of 0.802. The z-score in [2] was -0.167 (inactive); in [3], -0.0166 (inactive); in test [4], -0.368 (inactive); in test [5] it was -0.897 (inactive); in test [11] it was -1.41 (inactive); in test [13], 1.11 (inactive). Moreover, the z-score in test [14] is 0.322 (inactive); in test [15], 0.337 (inactive); in [16], 0.766 (inactive); in test [17], -0.519; in [18], 0.434 (inactive); in test [19] it was 0.0256 (inactive). In [20], the z-score was -3.03.

As to `CCCC=C(CCC)[C@@H](NP(=O)(c1ccccc1)c1ccccc1)c1ccccc1`, the composite z-score in test [1] is -0.0444; in [6], 0.821; in test [7] it was -0.168; in the test with Torsin-1A (Homo sapiens) [8] it was 0.364; with Torsin-1A (Homo sapiens) [9], 0.368; in test [10], -0.0623. This molecule returned a composite z-score in [12] of 0.547. Also, the z-score in test [2] is -0.411 (inactive); in test [3], 0.168 (inactive); in [4] it was 0.201 (inactive); in [5] it was 0.89 (inactive); in test [11], -1.19 (inactive); in [13] it was 4.03 (inactive). In addition, the z-score was 0.584 (inactive) in test [14]; 0.689 (inactive) in [15]; 0.249 (inactive) in test [16]; 1.02 in test [17]; -1.7 (inactive) in test [18]; -0.617 (inactive) in [19]. This molecule also gave a z-score in [20] of 0.842.

For `OCc1ccc(C2=CC(C3CC3)N(Cc3sc4ccccc4c3Cl)CC2)cc1` (stereo not given), the composite z-score in [1] was 0.074; in test [6] it was 0.337; in test [7] it was 0.0028; with Torsin-1A (Homo sapiens) [8], 0.771; with Torsin-1A (Homo sapiens) [9] it was 0.679; in test [10], 1.65. The same molecule returned a composite z-score in [12] of 0.0253. For the same molecule, the z-score in test [2] is -3.22 (inactive); in test [3], -0.259 (inactive); in [4], 7.14 (inactive); in test [5] it was -2.05 (inactive); in test [11], -2 (inactive); in test [13], 13.6 (active). In addition, the z-score in [14] was 2.7 (inactive); in test [15], 0.258 (inactive); in [16], 1.51 (inactive); in test [17] it was -0.627; in [18] it was 0.703 (inactive); in test [19], -1.07 (inactive). The molecule further displayed a z-score in test [20] of -1.55.

With `c1ccc(-c2cc3c(nc2-c2ccccc2)CCNC3)cc1`, the composite z-score was -0.2 in [1]; 0.0291 in test [6]; 0.0228 in [7]; 0.175 with Torsin-1A (Homo sapiens) [8]; -0.256 with Torsin-1A (Homo sapiens) [9]; -0.193 in test [10]. In addition, in test [12], the composite z-score is -0.101. The z-score was -0.207 (inactive) in test [2]; 0.346 (inactive) in test [3]; 0.291 (inactive) in [4]; -0.815 (inactive) in test [5]; -0.539 (inactive) in test [11]; 1.39 (inactive) in [13]. In addition, the z-score in test [14] is 0.179 (inactive); in test [15], 0.484 (inactive); in test [16], 0.248 (inactive); in test [17], -0.597; in test [18], 1.18 (inactive); in test [19] it was 0.286 (inactive). Moreover, the z-score in test [20] was -0.433.

In the case of `CN1CCC(c2ccc(CO)cc2)=CC1C1CC1` (stereo not given), the composite z-score in test [1] was -0.103; in test [6], -0.333; in test [7], -0.101; with Torsin-1A (Homo sapiens) [8], 0.309; with Torsin-1A (Homo sapiens) [9], 0.431; in [10] it was 1.85. Moreover, the composite z-score in test [12] stood at 0.103. Further, the z-score in test [2] was -0.209 (inactive); in [3], 0.656 (inactive); in test [4] it was 3.78 (inactive); in test [5], 0.54 (inactive); in test [11], -0.492 (inactive); in test [13], 0.899 (inactive). Also, the z-score is 0.0137 (inactive) in [14]; -0.38 (inactive) in [15]; 0.0864 (inactive) in [16]; -1.04 in test [17]; -0.477 (inactive) in [18]; -0.169 (inactive) in [19]. This molecule also had a z-score in test [20] of -0.0858.

Turning to `CCCc1cc2c(n1Cc1ccco1)C(C)C1CN(C(=O)c3ccccc3)C(C)(C(=O)OC)C21` (stereo not given), the composite z-score in test [1] came out at 0.326; in test [6] it was 1; in test [7], 0.173; with Torsin-1A (Homo sapiens) [8] it was 0.556; with Torsin-1A (Homo sapiens) [9], 0.944; in test [10] it was 0.357. The composite z-score in [12] is 0.439. For the same molecule, the z-score in test [2] is -2.79 (inactive); in test [3], 0.666 (inactive); in test [4] it was 0.394 (inactive); in [5] it was 0.718 (inactive); in test [11], -2.11 (inactive); in test [13], 5.21 (inactive). The z-score is 0.63 (inactive) in [14]; 0.952 (inactive) in test [15]; 0.495 (inactive) in test [16]; -0.11 in test [17]; -1.61 (inactive) in [18]; -6.73 (inactive) in test [19]. In [20], this molecule registered a z-score of -3.84.

As to `C[C@@H]1OC=C2[C@@H](O)[C@H]3O[C@H]3C(=O)[C@]23[C@H]1[C@H]1C2=C([C@@H](O)[C@H]4O[C@H]4C2=O)[C@@H]3O[C@@H]1C`, the composite z-score in [1] is -0.0894; in test [6] it was -0.0542; in [7] it was -0.206; with Torsin-1A (Homo sapiens) [8] it was 0.924; with Torsin-1A (Homo sapiens) [9], 0.419; in test [10], 0.881. For the same molecule, the composite z-score in test [12] is -0.27. The z-score is 0.612 (inactive) in test [2]; 0.389 (inactive) in test [3]; 1.01 (inactive) in [4]; 1.04 (inactive) in [5]; -0.418 (inactive) in [11]; -0.531 (inactive) in [13]. Further, the z-score is 0.407 (inactive) in [14]; -0.655 (inactive) in test [15]; 0.0502 (inactive) in test [16]; 0.0176 in test [17]; 1.2 (inactive) in test [18]; 0.214 (inactive) in test [19]. Besides, in test [20], the z-score is -0.31.

Take `COc1cc2c(cc1O)C=[N+](C)CC2`: the composite z-score was 0.182 in test [1]; -0.306 in [6]; -0.152 in test [7]; -1.31 with Torsin-1A (Homo sapiens) [8]; -1.25 with Torsin-1A (Homo sapiens) [9]; 1.65 in [10]. For the same molecule, in test [12], the composite z-score is -0.147. Moreover, the z-score in test [2] is -1.29 (inactive); in test [3] it was -0.527 (inactive); in test [4], -0.438 (inactive); in test [5] it was -0.811 (inactive); in test [11], 1.13 (inactive); in test [13] it was 2.39 (inactive). In addition, the z-score was -0.687 (inactive) in [14]; 0.0284 (inactive) in [15]; -0.752 (inactive) in [16]; 2.42 in test [17]; -3.74 (inactive) in test [18]; -2.03 (inactive) in test [19]. Also, the z-score in [20] is -2.13.

The values are drawn from PubChem BioAssay.
